Where “and” joins values, the source holds several entries; their conditions need not be identical. Equal values may be shown once. Inconclusive results are not listed. Calls of active or inactive are those of the source. Rule for the calls, unless noted: active = hit-call score of the fitted dose curve at least 0.9, where 1 is the maximum; inconclusive = response in the unintended direction; inactive = score below 0.9. *1 amine or outer side, *2 acyl side, *3 side chain or, on linkers, in order; H or OH if unused. Where a SMILES comes first, the peptide text is derived from it. Bridges are numbered along the chain shown (N, C = ends). Roman numbers before positions name the chains, in order. [ ]: non-standard residue; d: D form. Actinocin(9to1) = Cc1c2oc3c(C)ccc(C(=O)[*:1])c3nc-2c(C(=O)[*:2])c(N)c1=O; NMeV = CN[C@H](C(=O)O)C(C)C; Sar = CNCC(=O)O
Columns and labels:
[1] = molecular target: Cellular tumor antigen p53 (Homo sapiens) (UniProt P04637); assay: TOX21_p53_BLA_p2_ratio: Tox21 HCT-116 p53 Agonism Beta-lactamase Assay, Ratio, Phase 2 (AID 2283592)
Procedure, shortened: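 HCT116 cells carrying a p53-responsive beta-lactamase reporter were plated, incubated 5 h at 37C, then dosed with compounds in DMSO (217-fold dilution) for 16 h. CCF4-AM substrate was added for 2 h at room temperature; the 460/530 nm emission ratio gave gain-of-signal activity relative to DMSO.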

[2] = TOX21_p53_BLA_p3_viability: Viability Assessment in the Tox21 HCT-116 p53 Agonism Beta-lactamase Assay, Phase 3 (AID 2283593);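 note: cells exposed to compound for 16 h before reading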
Procedure, shortened: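 HCT-116 cells (4000/well) rested 5 h at 37C, then got DMSO compounds by pin tool (217-fold dilution) for 16 h at 37C, 5% CO2. After the bla read, CellTiter-Glo was added and luminescence read at 30 min, room temperature.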

[3] = molecular target: Cellular tumor antigen p53 (Homo sapiens) (UniProt P04637); assay: TOX21_p53_BLA_p3_ratio: Tox21 HCT-116 p53 Agonism Beta-lactamase Assay, Ratio, Phase 3 (AID 2283596)
Procedure, shortened: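 HCT116 p53-bla cells (4000/well) given compound in DMSO (217-fold dilution) after 5 h, incubated 16 h at 37C. CCF4-AM substrate 2 h at room temperature; 460/530 nm emission ratio, gain fitted against DMSO.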

[4] = TOX21_p53_BLA_p4_viability: Viability Assessment in the Tox21 HCT-116 p53 Agonism Beta-lactamase Assay, Phase 4 (AID 2283597);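 note: hits lower the luminescence signal meaning cytotoxicity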
Procedure, shortened: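 HCT116 p53-bla cells (4000/well) rested 5 h at 37C, then received compounds in DMSO (217-fold dilution) for 16 h at 37C, 5% CO2. CellTiter-Glo was added after the CCF4-AM read, and luminescence was read after 30 min at room temperature.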

[5] = molecular target: Cellular tumor antigen p53 (Homo sapiens) (UniProt P04637); assay: TOX21_p53_BLA_p5_ratio: Tox21 HCT-116 p53 Agonism Beta-lactamase Assay, Ratio, Phase 5 (AID 2283599)
Procedure, shortened: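 HCT-116 cells carrying a p53-inducible beta-lactamase reporter were seeded at 4000 cells/well and dosed after 5 h with compound in DMSO (217-fold dilution). After 16 h at 37C, CCF4-AM substrate was added for 2 h, and the 460/530 nm emission ratio was scored as gain-of-signal versus DMSO.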

[6] = molecular target: Cellular tumor antigen p53 (Homo sapiens) (UniProt P04637); assay: TOX21_p53_BLA_p4_ratio: Tox21 HCT-116 p53 Agonism Beta-lactamase Assay, Ratio, Phase 4 (AID 2283601)
Procedure, shortened: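 HCT116 cells carrying an inducible beta-lactamase reporter were plated at 4000 cells/well, rested 5 h, then exposed to compounds in DMSO (217-fold dilution) for 16 h at 37C. CCF4-AM substrate was loaded 2 h at room temperature; 460/530 nm emission ratio scored gain-of-signal versus DMSO.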

[7] = test system: Brachyury (BRA) Protein Expression, Deisenroth Lab, TBXT (gene 6862); assay: CCTE_Deisenroth_DEVTOX-GLR_legacy_Bra: (Legacy) CCTE's DevTox GLR-Endo Assay Evaluation of Brachyury (BRA) Protein Expression, Deisenroth Lab (AID 2284329; active = hit-call score of the fitted dose curve at least 0.9, where 1 is the maximum; inactive = score below 0.9)
Procedure, shortened: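 RUES2-GLR human pluripotent cells differentiated 48 h with two 24-h-interval chemical exposures (1 nM - 200 uM, 10 points); fixed, nuclear-stained, imaged. Bra+ cell percentage (intensity 5x BMAD above pluripotent control median) fitted relative to 0.2% DMSO.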

[8] = CCTE_Deisenroth_DEVTOX-GLR_legacy_CellCount: (Legacy) Viability Assessment in CCTE's DevTox GLR-Endo Assay, Deisenroth Lab (AID 2284331; active = hit-call score of the fitted dose curve at least 0.9, where 1 is the maximum; inactive = score below 0.9); settings: actives raise or lower the signal
Procedure, shortened: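 Seed RUES2-GLR 24 h; differentiate 48 h, dosing at 0 and 24 h; fix, stain nuclei; image 5 fields/well; count nuclei. Conc. 1 nM - 200 uM, single technical replicate, n=4 experiments; bidirectional fit vs 0.2% DMSO.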

[9] = test system: SRY-box transcription factor 17 (SOX17) Protein Expression, Deisenroth Lab, SOX17 (gene 64321); assay: CCTE_Deisenroth_DEVTOX-GLR_legacy_Sox17: (Legacy) CCTE's DevTox GLR-Endo Assay Evaluation of SRY-box transcription factor 17 (SOX17) Protein Expression, Deisenroth Lab (AID 2284341; active = hit-call score of the fitted dose curve at least 0.9, where 1 is the maximum; inactive = score below 0.9); settings: actives raise or lower the signal
Procedure, shortened: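 Using the RUES2-GLR line, compounds are tested as 10-point series during 48-h defined-media differentiation. Sox17 reporter fluorescence per cell determines positivity; endpoint is percentage positive, analysed bidirectionally versus DMSO baseline.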

[10] = test system: SRY-box transcription factor 2 (SOX2) Protein Expression, Deisenroth Lab, SOX2 (gene 6657); assay: CCTE_Deisenroth_DEVTOX-GLR_legacy_Sox2: (Legacy) CCTE's DevTox GLR-Endo Assay Evaluation of SRY-box transcription factor 2 (SOX2) Protein Expression, Deisenroth Lab (AID 2284346; active = hit-call score of the fitted dose curve at least 0.9, where 1 is the maximum; inactive = score below 0.9)
Procedure, shortened: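 RUES2-GLR human pluripotent cells seeded 24 h, then differentiated 48 h in defined media with two chemical doses 24 h apart (10-point, 1 nM–200 uM). Fixed, nuclear-stained, imaged; % Sox2+ cells (>5x BMAD over endoderm control median), DMSO-subtracted, fitted upward.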

[11] = test system: SRY-box transcription factor 2 (SOX2) Protein Expression, Deisenroth Lab, SOX2 (gene 6657); assay: CCTE_Deisenroth_DEVTOX-GLR_Endo_SOX2: CCTE's DevTox GLR-Endo Assay Evaluation of SRY-box transcription factor 2 (SOX2) Protein Expression, Deisenroth Lab (AID 2284412)
Procedure, shortened: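 RUES2-GLR human pluripotent cells were seeded 24 h, then differentiated 48 h with two chemical exposures 24 h apart. Cells were fixed, nuclei stained and imaged by high-content microscopy. Endpoint is %SOX2+ cells over cell count, minus 0.2% DMSO control; 10-point series 1 nM–200 uM.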

[12] = test system: SRY-box transcription factor 17 (SOX17) Protein Expression, Deisenroth Lab, SOX17 (gene 64321); assay: CCTE_Deisenroth_DEVTOX-GLR_Endo_SOX17: CCTE's DevTox GLR-Endo Assay Evaluation of SRY-box transcription factor 17 (SOX17) Protein Expression, Deisenroth Lab (AID 2284413; active = hit-call score of the fitted dose curve at least 0.9, where 1 is the maximum; inactive = score below 0.9)
Procedure, shortened: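 Endpoint: % change in SOX17+ fraction (SOX17+ cells / cell count) vs 0.2% DMSO solvent control. RUES2-GLR reporter cells, 48 h endoderm differentiation, two doses at 24 h intervals, high-content fluorescence imaging, 5 fields/well.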

[13] = CCTE_Deisenroth_DEVTOX-GLR_Endo_CellCount: Viability Assessment in CCTE's DevTox GLR-Endo Assay, Deisenroth Lab (AID 2284420; active = hit-call score of the fitted dose curve at least 0.9, where 1 is the maximum; inactive = score below 0.9)
Procedure, shortened: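 RUES2-GLR human pluripotent cells seeded 24 h, then differentiated 48 h with two chemical exposures at 24 h intervals (10-point, 1 nM - 200 uM). Fixed, nuclear-stained, imaged; nuclei counts give % change in cell count versus 0.2% DMSO.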

[14] = TOX21_p53_BLA_p5_viability: Viability Assessment in the Tox21 HCT-116 p53 Agonism Beta-lactamase Assay, Phase 5 (AID 2283600)
Procedure, shortened: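 Cells were plated at 4000/well, rested 5 h at 37C, then given compounds in DMSO (217-fold dilution) for 16 h at 37C, 5% CO2. Following the CCF4-AM beta-lactamase read, CellTiter-Glo was added and luminescence was read after 30 min at room temperature.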

Measured: AC50

Sequence of Cellular tumor antigen p53 (Homo sapiens) (P04637 whole entry, looked up): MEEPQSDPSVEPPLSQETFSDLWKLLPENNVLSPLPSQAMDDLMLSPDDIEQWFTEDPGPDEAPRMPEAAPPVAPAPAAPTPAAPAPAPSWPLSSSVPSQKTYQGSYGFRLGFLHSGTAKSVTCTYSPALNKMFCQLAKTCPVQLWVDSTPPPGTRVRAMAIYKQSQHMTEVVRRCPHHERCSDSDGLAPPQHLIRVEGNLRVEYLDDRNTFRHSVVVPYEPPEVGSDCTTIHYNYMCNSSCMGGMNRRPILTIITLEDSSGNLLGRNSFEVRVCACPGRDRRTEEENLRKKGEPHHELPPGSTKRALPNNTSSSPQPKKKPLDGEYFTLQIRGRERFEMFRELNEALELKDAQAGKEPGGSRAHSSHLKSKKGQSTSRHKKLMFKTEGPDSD

Cc1c2oc3c(C)ccc(C(=O)N[C@@H]4C(=O)N[C@H](C(C)C)C(=O)N5CCC[C@H]5C(=O)N(C)CC(=O)N(C)[C@@H](C(C)C)C(=O)O[C@@H]4C)c3nc-2c(C(=O)N[C@@H]2C(=O)N[C@H](C(C)C)C(=O)N3CCC[C@H]3C(=O)N(C)CC(=O)N(C)[C@@H](C(C)C)C(=O)O[C@@H]2C)c(N)c1=O (I: T[dV]P[Sar][NMeV] / II: T[dV]P[Sar][NMeV]; ester I:1-I:C, II:1-II:C; linker I:N-II:N via Actinocin(9to1))
active: [1] 0.163 nM and 3.91 nM | [2] 40.6 µM | [3] 0.165 nM and 4.24 nM | [5] 0.0328 nM and 7.71 nM | [6] 0.262 nM and 3.61 nM | [7] 0.00154 µM | [8] 0.000297 µM | [9] 0.000544 µM | [10] 0.00231 µM | [11] 0.00162 µM | [12] 0.0442 nM | [13] 0.0148 nM
inactive: [4]

CC(C)NCC(O)c1ccc2ccccc2c1 (stereo not drawn)
inactive: [1] | [2] | [3] | [4] | [5] | [6]

Cc1cccn2c(=O)c(-c3nnn[nH]3)cnc12
inactive: [1] | [2] | [3] | [4] | [14] | [6]

CCCCCCCCCCCCCCC[C@H](O)[C@@H](N)CO
inactive: [1] | [2] | [3] | [4] | [5] | [6]

O=C(O)CCCc1ccccc1
inactive: [1] | [3] | [4] | [5] | [6]
active: [2] 36.2 µM

Nc1ccccc1O
inactive: [2]
active: [1] 41 µM | [3] 39.2 µM | [4] 75.4 µM | [5] 32.1 µM | [6] 35.2 µM

CCN(C=O)CC
inactive: [1] | [2] | [3] | [4] | [14]

Source: PubChem BioAssay (EPA / NIEHS)
